# Reference: PubChem BioAssay (NCI)
# Compounds without any hit were thinned out: in the full panel of roughly 83,000, 20% have a hit.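 A percent growth of 40 corresponds to 60% growth inhibition; 0 means no net growth; -100 means all cells died. Active threshold: below 10.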 Unmarked numbers belong to inactive results. Calls of active or inactive are those of the source.
# How the values were obtained:
# Experiment in all cases: NCI-60 one-dose screen, 48 h (100 = growth as untreated, 0 = no growth, -100 = all killed)
# Settings in all cases: 10 µM unless noted
# RPMI-8226 leukemia = test system: RPMI-8226 leukemia
# OVCAR-8 ovarian = test system: OVCAR-8 ovarian
# OVCAR-5 ovarian = test system: OVCAR-5 ovarian
# OVCAR-4 ovarian = test system: OVCAR-4 ovarian
# SK-OV-3 ovarian = test system: SK-OV-3 ovarian
# IGROV1 ovarian = test system: IGROV1 ovarian
# OVCAR-3 ovarian = test system: OVCAR-3 ovarian
# HS 578T breast = test system: HS 578T breast
# NCI/ADR-RES ovarian = test system: NCI/ADR-RES ovarian
# T-47D breast = test system: T-47D breast
SMILES,growth (RPMI-8226 leukemia),growth (OVCAR-8 ovarian),growth (OVCAR-5 ovarian),growth (OVCAR-4 ovarian),growth (SK-OV-3 ovarian),growth (IGROV1 ovarian),growth (OVCAR-3 ovarian),growth (HS 578T breast),growth (NCI/ADR-RES ovarian),growth (T-47D breast)
COC1CC2CCC(C)C(O)(O2)C(=O)C(=O)N2CCCCC2C(=O)OC(C(C)CC2CCC(O)C(OC)C2)CC(=O)C(C)C=C(C)C(O)C(OC)C(=O)C(C)CC(C)/C=C/C=C/C=C1C (centres undefined),23.5%,38.2%,59.2%,34.5%,52.9%,15.5%,50%,45.2%,49.1%,31.1%
COc1ccc2c(c1)C(=O)c1c-2c(OCCCN(C)C)nc2cc(Br)ccc12,73.4%,3.85% (active),-46% (active),88.6%,81.3%,71.3%,89.1%,81.4%,65.6%,84%
Oc1[nH]c2ccc(Cl)cc2c1/C=c1/ccc2c(c1)N=C(c1ccc(C(F)(F)F)cc1)N=2,69%,67.6%,76.2%,59.5%,84.4%,76.8%,32.3%,74%,62.7%,60.5%
Cc1c(C(N)=O)sc2ncn(CC(=O)Nc3ccc(Cl)cc3)c(=O)c12,101%,105%,85.5%,110%,106%,533%,122%,139%,102%,102%
O=C1C(Cl)=C(N=Nc2c(Cl)c(O)c3ccccc3c2O)C(=O)c2ccccc21,69.2%,79.1%,121%,72.3%,89.8%,60.1%,24.3%,55.3%,73.8%,66.9%
C=CCOc1ccc2c(c1)CC[C@@H]1[C@@H]2CC[C@@]2(C)[C@H]1CC[C@]2(C)O,51.8%,66.4%,75.3%,89.4%,93.9%,104%,111%,93%,90.5%,79.9%
CCOC(=O)C1C(=O)OC2CCCCC21 (centres undefined),99.9%,99.5%,117%,102%,109%,103%,126%,105%,116%,
O=NC1CC=CCC1c1ccccc1 (centres undefined),114%,108%,94.5%,106%,111%,111%,118%,125%,104%,111%
Cc1nc2cc(NC(=O)CN3CCN(CCN4C(=O)c5cccc6cccc(c56)C4=O)CC3)ccc2s1,28.9%,30.2%,72%,61.4%,66.3%,44%,74.3%,69.5%,45.9%,50.7%
O=C(Nc1ccc(Cl)cc1)Nc1ccc(Oc2nncc3ccccc23)cc1,-0.0795% (active),19.4%,-16% (active),-20.8% (active),56.7%,8.16% (active),-62.8% (active),37.5%,37.6%,10.2%
CCC(C)CC(C)C(=O)c1c(O)ccn(O)c1=O (centres undefined),11.7%,17.8%,72.8%,30.3%,65.3%,24.2%,19%,62%,4.73% (active),35.5%
CCCCCCCCCCCCNc1ncnc2[nH]ncc12,63%,77.3%,90.6%,77.8%,105%,92.8%,79.5%,92.4%,83.8%,62.8%
Cc1ccsc1/C=C/C1=NCCCN1C,100%,108%,111%,102%,103%,101%,108%,115%,107%,93.9%
O=C(/C=C/c1ccc(O)c(O)c1)N1CCN(c2ccc(Cl)cc2)CC1,42%,61.6%,95.3%,51.4%,80.7%,14.9%,60.3%,80.2%,58.7%,49.2%
O=C1/C(=N/O)CCc2ccccc21,72.9%,95.6%,108%,85.7%,100%,69.5%,-6.51% (active),95%,102%,100%
COc1cc2c(C#N)n3c(c2cc1OC)C(=O)C(c1ccccc1)Oc1ccccc1-3 (centres undefined),28.7%,18.1%,69.2%,16%,97.6%,58.3%,53.2%,73.5%,21.5%,17.1%
Cc1c(N(C)CS(=O)(=O)O)c(=O)n(-c2ccccc2)n1C,99.2%,109%,106%,116%,104%,103%,118%,125%,109%,107%
Oc1ccc(Cc2ccc(O)c(C3CC(c4ccc(Cl)cc4)=NN3)c2)cc1C1CC(c2ccc(Cl)cc2)=NN1 (centres undefined),17.4%,15.8%,37.8%,43.5%,50.5%,18.5%,10% (active),13.8%,4.68% (active),38.3%
COc1cc2c(cc1OCCCOc1ccc(-c3cc4ccccc4c4ccccc34)cc1)N=C[C@@H]1CCCN1C2=O,0.228% (active),-6.49% (active),-69.5% (active),-77.1% (active),-19.3% (active),-72.3% (active),-48.4% (active),-15.3% (active),-46.1% (active),-66.4% (active)
CSc1nc2c(c(=O)[nH]1)C(c1ccc(Cl)cc1)C1=C(N2)/C(=C/c2ccc(Cl)cc2)CNC1 (centres undefined),-13.4% (active),31.6%,105%,33.1%,87.4%,26.1%,4.17% (active),68.7%,74.5%,54.3%
O=C(Nc1cccc(-n2cc(-c3ccncc3)c(-c3ccc(O)c(Cl)c3)n2)c1)Nc1ccc(Cl)c(C(F)(F)F)c1,-27.4% (active),-44.7% (active),39.4%,-5.46% (active),4.82% (active),-20.9% (active),-21.1% (active),-0.107% (active),11.3%,-10% (active)
CC(=O)c1ccc2c3c(n(C)c2c1)CCCC3,90.2%,106%,91.7%,106%,110%,104%,111%,141%,96.9%,109%
CCC(CC)NCCCCCNc1cc(OC)cc2cccnc12,115%,93.5%,88.9%,32.1%,97.7%,111%,83.3%,91.2%,83.3%,73.8%
Clc1ccc(CCC(Cn2ccnc2)Sc2c(Cl)cccc2Cl)cc1 (centres undefined),25.2%,63.8%,68%,60.4%,91.1%,59%,59.4%,90.8%,28.2%,39.5%
CN(CCOc1ccc(CC2SC(=O)NC2=O)cc1)c1ccccn1 (centres undefined),104%,91.9%,95.2%,110%,106%,97.9%,110%,100%,101%,102%
O=C1c2ccccc2-c2c1nc1ccccc1[n+]2[O-],106%,108%,94.9%,115%,102%,99.9%,107%,106%,105%,107%
COc1cc(/C=C/C(=O)Nc2cccnc2Nc2cc(OC)c(OC)c(OC)c2)cc(OC)c1OC,66.9%,84.1%,99.3%,92.7%,112%,112%,114%,96.6%,83.5%,100%
O=C(Nc1nc(-c2ccccc2)cs1)c1cc(O)c(O)c(O)c1,17.8%,39%,89.4%,44.5%,70%,33.2%,22.3%,73.6%,47%,31.2%
